Our source for the z-score and composite z-score values is PubChem BioAssay.

Structures are written as SMILES. Active and inactive are the calls of the source.

A short description of test [1]: optical density shifts of acrAB sulA E. coli – strain DRC41, OD650, 48 h, E. coli filamentation inducer project, primary screen (AID 1152).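 Further: E. coli MC1000 strain DRC41 lacking acrAB efflux pump and sulA.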 As to conditions: higher = more signal, called active from +8 up or from −8 down.
The nature of test [2]: probe aLefty1 binding on compound microarray – biochemical, small-molecule microarray, 635/667 nm fluorescence, primary screen (AID 1153).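 Further: score merges spot fluorescence with signal-to-noise ratio from the scanned slide images.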 The following applies: higher = more signal.
A short description of test [3]: plasmodial surface anion channel blockers, osmotic lysis – cell-based, P. falciparum Indochina, OD700, 1 h, primary screen (AID 1154). As to conditions: P. falciparum Indochina infected RBC osmotic lysis, higher = more signal, called active from +8 up or from −8 down.
A short description of test [4]: plasmodial surface anion channel blockers, osmotic lysis – cell-based, P. falciparum Indochina, OD700, 2 h, primary screen (AID 1155).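 Further: lysis reports solute entry through the parasite surface anion channel PSAC.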 The following applies: P. falciparum Indochina infected erythrocytes, higher = more signal, called active from +8 up or from −8 down.
Test [5] is described as follows: changes in parasitized red cell lysis, either direction – P. falciparum Indochina, OD700, 3 h, PSAC antagonist project, primary screen (AID 1156). The following applies: P. falciparum-infected erythrocytes, osmotic lysis, higher = more signal, called active from +8 up or from −8 down.
Test [6] is described as follows: plasmodial surface anion channel blockers, osmotic lysis – cell-based, P. falciparum Indochina, OD700, 18 h, primary screen (AID 1157). The following applies: P. falciparum Indochina infected erythrocytes, osmotic lysis OD700, 18 h; higher = more signal, called active from +8 up or from −8 down.
Test [7] can be described thus: S6 kinase pathway phospho-S6 level changes – cell-based, A549, cytoblot, luminescence, serum-stimulated, primary screen (AID 1158).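 Further: serum-stimulated A549 lung adenocarcinoma cells; signal is phosphorylated S6 detected by cytoblot immunostaining with HRP secondary.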 The following applies: 5 h, higher = more signal.
In test [8] the target is NADPH oxidase 2 (Homo sapiens) (UniProt P04839). Description: compounds shifting NOX2 Amplex Red fluorescence – cell-based, HEK293-NOX2, PMA-stimulated, NOX inhibitor project, primary screen (AID 1159). Further: test concentration not given here. The following applies: 45 min, higher = more signal, called active from +8 up or from −8 down.
Sequence of NADPH oxidase 2 (Homo sapiens) (P04839 whole entry, looked up): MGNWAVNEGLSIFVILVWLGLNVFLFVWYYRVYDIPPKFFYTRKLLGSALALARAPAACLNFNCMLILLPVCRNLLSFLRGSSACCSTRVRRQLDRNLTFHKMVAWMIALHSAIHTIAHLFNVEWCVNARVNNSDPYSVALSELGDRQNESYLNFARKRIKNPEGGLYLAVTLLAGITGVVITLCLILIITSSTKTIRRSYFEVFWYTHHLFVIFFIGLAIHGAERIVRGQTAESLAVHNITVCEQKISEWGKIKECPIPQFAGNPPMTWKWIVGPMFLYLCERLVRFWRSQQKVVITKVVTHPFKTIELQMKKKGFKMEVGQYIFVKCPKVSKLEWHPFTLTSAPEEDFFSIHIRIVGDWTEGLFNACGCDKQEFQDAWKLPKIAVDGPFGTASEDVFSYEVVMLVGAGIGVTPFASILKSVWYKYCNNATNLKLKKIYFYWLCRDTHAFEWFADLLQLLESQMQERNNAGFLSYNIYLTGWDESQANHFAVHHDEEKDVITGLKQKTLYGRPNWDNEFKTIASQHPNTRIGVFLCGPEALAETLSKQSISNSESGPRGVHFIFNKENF
For test [9], the target named is NADPH oxidase 4 (Homo sapiens) (UniProt Q9NPH5). The test can be described thus: compounds shifting NOX4 Amplex Red fluorescence – cell-based, HEK293-NOX4, tetracycline-induced, NOX inhibitor project, primary screen (AID 1160). The following applies: HEK293-NOX4, Amplex Red H2O2 fluorescence, 45 min; higher = more signal, called active from +8 up or from −8 down.
Sequence of NADPH oxidase 4 (Homo sapiens) (Q9NPH5 whole entry, looked up): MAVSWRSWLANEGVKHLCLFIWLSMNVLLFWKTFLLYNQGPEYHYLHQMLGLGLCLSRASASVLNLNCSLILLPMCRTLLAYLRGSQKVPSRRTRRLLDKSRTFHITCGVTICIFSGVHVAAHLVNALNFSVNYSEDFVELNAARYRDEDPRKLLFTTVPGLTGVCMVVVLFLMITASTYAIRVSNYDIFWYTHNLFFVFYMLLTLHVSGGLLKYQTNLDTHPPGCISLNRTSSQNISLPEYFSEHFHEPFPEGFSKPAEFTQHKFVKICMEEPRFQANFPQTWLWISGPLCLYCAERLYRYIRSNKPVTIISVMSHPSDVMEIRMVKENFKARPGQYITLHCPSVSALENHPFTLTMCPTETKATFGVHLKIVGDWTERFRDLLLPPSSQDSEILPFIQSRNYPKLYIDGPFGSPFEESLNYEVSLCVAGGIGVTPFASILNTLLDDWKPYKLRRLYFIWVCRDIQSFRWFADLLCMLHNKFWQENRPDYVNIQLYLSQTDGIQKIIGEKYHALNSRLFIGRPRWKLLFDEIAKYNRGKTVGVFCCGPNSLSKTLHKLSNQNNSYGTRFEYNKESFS
The target in test [10] is NADPH oxidase 5 (Homo sapiens) (UniProt Q96PH1). Description: compounds shifting NOX5 Amplex Red fluorescence – cell-based, HEK293-NOX5, NOX inhibitor project, primary screen (AID 1161). The following applies: HEK293-NOX5, ionomycin, 45 min, higher = more signal.
Sequence of NADPH oxidase 5 (Homo sapiens) (Q96PH1 whole entry, looked up): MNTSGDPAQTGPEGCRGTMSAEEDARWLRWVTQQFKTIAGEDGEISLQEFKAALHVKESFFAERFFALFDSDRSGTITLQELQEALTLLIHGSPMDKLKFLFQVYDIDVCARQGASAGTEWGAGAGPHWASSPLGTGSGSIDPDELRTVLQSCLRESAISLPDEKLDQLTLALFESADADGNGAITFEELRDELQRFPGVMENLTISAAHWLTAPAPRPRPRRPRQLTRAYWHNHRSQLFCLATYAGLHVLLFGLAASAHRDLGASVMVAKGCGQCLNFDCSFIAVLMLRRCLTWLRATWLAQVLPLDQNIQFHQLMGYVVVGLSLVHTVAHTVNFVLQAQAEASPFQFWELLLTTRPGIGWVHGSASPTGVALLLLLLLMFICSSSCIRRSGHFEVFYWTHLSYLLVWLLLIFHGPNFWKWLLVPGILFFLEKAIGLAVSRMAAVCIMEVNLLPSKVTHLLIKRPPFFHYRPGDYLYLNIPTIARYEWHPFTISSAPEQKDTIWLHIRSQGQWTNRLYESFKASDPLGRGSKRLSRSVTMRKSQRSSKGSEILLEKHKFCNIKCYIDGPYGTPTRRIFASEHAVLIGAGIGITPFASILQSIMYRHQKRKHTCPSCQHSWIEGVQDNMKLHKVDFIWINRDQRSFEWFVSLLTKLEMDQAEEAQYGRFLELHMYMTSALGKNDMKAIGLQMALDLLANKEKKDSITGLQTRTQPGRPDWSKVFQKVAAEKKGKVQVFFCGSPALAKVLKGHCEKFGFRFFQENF
A short description of test [11]: compound effects on lung adenocarcinoma cell viability – A549, calcein-AM fluorescence, 48 h, basal, profiling panel (AID 1162). Further: test concentration not given here. As to conditions: higher = more signal.
The nature of test [12]: compound effects on differentiated 3T3-L1 adipocyte viability – cell-based, 3T3-L1 adipocytes, calcein-AM fluorescence, 48 h, basal, profiling panel (AID 1163). Further: test concentration not given here. As to conditions: 3T3-L1 adipocytes viability, higher = more signal.
A short description of test [13]: compound effects on hepatocellular carcinoma cell viability – HepG2, calcein-AM fluorescence, 48 h, basal, profiling panel (AID 1164). Further: test concentration not given here. The following applies: higher = more signal.
Test [14] in a line: compound effects on multiple myeloma cell viability – MM1S, calcein-AM fluorescence, 48 h, basal, profiling panel (AID 1165).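 Further: viability of MM1S multiple myeloma cells under basal unstimulated conditions; test concentration not given here.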 The following applies: higher = more signal.
Test [15] can be described thus: calcein-AM signal in unstimulated myeloma cells – cell-based, calcein-AM fluorescence, 48 h, PK04 Diversity Set, profiling panel (AID 1166).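 Further: cells grown under basal conditions without added stimulus; test concentration not given here.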 As to conditions: RPMI8226 myeloma viability, higher = more signal.
Test [16] is described as follows: JC-1 mitochondrial signal, unstimulated HepG2 cells – cell-based, JC-1 fluorescence, 24 h, 100 nL compound, profiling panel (AID 1167). Further: test concentration not given here. The following applies: HepG2 mitochondrial potential, higher = more signal.
A short description of test [17]: JC-1 mitochondrial signal, unstimulated adipocytes – cell-based, JC-1 fluorescence, 3T3-L1 adipocytes, 24 h, 100 nL compound, profiling panel (AID 1168). Further: test concentration not given here. The following applies: JC-1 mitochondrial fluorescence, higher = more signal, called active from +8 up or from −8 down.
The nature of test [18]: JC-1 mitochondrial signal, unstimulated myeloma cells – cell-based, JC-1 fluorescence, RPMI8226, 24 h, 100 nL compound, profiling panel (AID 1169). Further: test concentration not given here. The following applies: JC-1 mitochondrial potential fluorescence, higher = more signal.
Test [19] can be described thus: JC-1 mitochondrial signal, unstimulated MM1S myeloma – cell-based, JC-1 fluorescence, 24 h, 100 nL compound, profiling panel (AID 1170). Further: test concentration not given here. As to conditions: MM1S mitochondrial potential, higher = more signal.
Test [20] is described as follows: resazurin metabolic signal in A549 cells – cell-based, resazurin fluorescence, 24 h, PK04 Diversity Set, profiling panel (AID 1171). Further: test concentration not given here. The following applies: A549 viability, higher = more signal, called active from +8 up or from −8 down. (The colour change of resazurin is a common sign of viable cells or microbes.)

With `CCCC[C@H]1OB(O)C[C@H]2C1=C(COc1ccccc1)C[C@H]1C(=O)C=CC(=O)[C@H]12`, the z-score in [1] is 1.55 (inactive); in [3], 1.49 (inactive); in test [4], 0.0962 (inactive); in test [5], 0.129 (inactive); in test [6] it was 0.134 (inactive); in test [7] it was -0.0871. Also, the z-score in test [8] was -0.429 (inactive); in test [9], -1.48 (inactive); in [10], -5.03; in test [11] it was 0.696; in test [12], -0.0337; in test [13] it was 0.176. Moreover, the z-score in [14] was -3.27; in test [15], -3.25; in test [16], -1.59; in test [17] it was -0.201 (inactive); in [18], -0.431; in test [19] it was -1.08. Besides, the z-score in test [20] was 0.121 (inactive). The compound further showed a composite z-score in test [2] of -0.134.
Turning to `COCCOC(=O)N1C(=O)[C@@]2(c3cc(C#CCC(C(=O)OC)C(=O)OC)ccc31)[C@H](C(N)=O)[C@H]1C(=O)O[C@H](c3ccccc3)[C@H](c3ccccc3)N1[C@@H]2c1ccc(O)cc1`, the z-score in [1] is -0.247 (inactive); in test [3], 26.5 (active); in test [4], 12.4 (active); in test [5] it was 3.28 (inactive); in test [6], 2.53 (inactive); in test [7] it was -0.255. Also, the z-score in test [8] is 1.29 (inactive); in test [9], 0.385 (inactive); in test [10], 0.73; in test [11], -0.181; in test [12], -0.187; in test [13] it was -1.52. For the same compound, the z-score in [14] is -3.37; in test [15], -4.02; in [16], -0.864; in [17], 2.05 (inactive); in [18], -1.19; in test [19], -2.07. For the same compound, in [20], the z-score was 0.163 (inactive). Also, the composite z-score in [2] came to 0.0406.
Regarding `COC(=O)[C@@]1(Cc2ccc(OC)cc2)[C@H]2c3cc(C(=O)N4CCCC4)n(CCn4cc([N+](=O)[O-])nc4C)c3C[C@H]2CN1C(=O)c1ccccc1`, the z-score is -2.21 (inactive) in test [1]; 2.38 (inactive) in test [3]; 0.0212 (inactive) in [4]; 0.217 (inactive) in test [5]; 0.543 (inactive) in [6]; -0.108 in test [7]. Also, the z-score in test [8] was 0.54 (inactive); in test [9] it was -1.39 (inactive); in [10], -2.54; in test [11], -1.13; in [12] it was 0.936; in test [13], 0.0032. For the same compound, the z-score is -0.0622 in test [14]; -2.16 in [15]; 2.13 in [16]; -1.03 (inactive) in [17]; 0.564 in test [18]; -0.693 in test [19]. For the same compound, the z-score in [20] was -0.612 (inactive). Further, the composite z-score in test [2] came out at 2.16.
As for `C=C(CCCC)/C(=C/C[C@H](OC(=O)c1ccncc1)c1cccc(OCCO)c1)c1cnc2ccccc2c1`, the z-score in test [1] is -0.639 (inactive); in test [3], 23.9 (active); in [4], 7.01 (inactive); in test [5], 1.5 (inactive); in [6], 1.26 (inactive); in [7] it was -0.282. In addition, the z-score in test [8] is -0.777 (inactive); in [9] it was -0.293 (inactive); in test [10], -1.82; in [11], 1.35; in test [12] it was -0.893; in test [13] it was 0.0815. Moreover, the z-score was -3.37 in [14]; -2.3 in [15]; 0.99 in test [16]; -1.16 (inactive) in test [17]; -0.817 in test [18]; -0.718 in [19]. Besides, in test [20], the z-score was 0.588 (inactive). Besides, the composite z-score in test [2] was 0.0429.
On to `CO[C@H]1O[C@H](CO)[C@@H](OC(=O)Nc2ccccc2)[C@H](OC(=O)Nc2ccccc2)[C@H]1OC(=O)Nc1ccccc1`, for which the z-score in test [1] was 0.492 (inactive); in test [3], 4.11 (inactive); in [4], 1.04 (inactive); in test [5], 0.406 (inactive); in test [6], 0.912 (inactive); in [7], 0.22. Moreover, the z-score in test [8] is -7.66 (inactive); in test [9], -1.15 (inactive); in [10] it was -2.32; in test [11], -1.27; in test [12], 0.416; in test [13] it was -1.92. Further, the z-score is -0.77 in test [14]; -3.14 in test [15]; 0.292 in [16]; 0.0293 (inactive) in test [17]; -0.77 in test [18]; -1.06 in test [19]. In addition, in test [20], the z-score is -3.04 (inactive). Besides, in test [2], the composite z-score was found to be 0.264.
Turning to `CCCCC(=C=CC[C@H](O)c1ccc(CO)o1)CCO`, the z-score in test [1] is -0.258 (inactive); in test [3] it was 2 (inactive); in test [4] it was 0.278 (inactive); in test [5], 0.517 (inactive); in [6], 0.134 (inactive); in test [7], -0.189. Besides, the z-score in [8] was 0.802 (inactive); in test [9] it was -0.0669 (inactive); in test [10] it was -0.395; in [11], -0.231; in test [12], -0.652; in test [13], 0.115. Further, the z-score in test [14] was -0.562; in test [15] it was -0.0295; in [16] it was -0.787; in [17], -0.848 (inactive); in [18], -0.0527; in test [19] it was -0.534. Further, the z-score in test [20] is -0.598 (inactive). The composite z-score in [2] was -0.0445.
With `CC(C)OC(=O)CC(=O)CC(O)c1cccc([N+](=O)[O-])c1` (stereo not given), the z-score was 1.27 (inactive) in test [1]; 3.27 (inactive) in test [3]; 0.79 (inactive) in [4]; -1.39 (inactive) in test [5]; -0.295 (inactive) in [6]; 2.1 in test [7]. Also, the z-score was -0.068 (inactive) in test [8]; 0.147 (inactive) in test [9]; 0.435 in test [10]; 1.07 in test [11]; 0.804 in [12]; 0.729 in [13]. Moreover, the z-score was 1.21 in test [14]; 0.0484 in [15]; -0.524 in [16]; -0.718 (inactive) in test [17]; 0.193 in test [18]; -1.38 in test [19]. In addition, the z-score in test [20] is 0.0126 (inactive). In test [2], this compound gave a composite z-score of 0.318.
For the compound `N#Cc1ccc(-c2cccc(=O)o2)cc1`, the z-score was -0.729 (inactive) in [1]; 3.14 (inactive) in test [3]; 1.15 (inactive) in [4]; -0.598 (inactive) in [5]; 0.979 (inactive) in test [6]; -0.0905 in [7]. The z-score was 0.191 (inactive) in [8]; -1.72 (inactive) in test [9]; 0.172 in test [10]; -0.719 in test [11]; -1.13 in test [12]; 0.37 in test [13]. Also, the z-score is -0.0271 in test [14]; -0.394 in test [15]; -0.875 in test [16]; 0.492 (inactive) in test [17]; 0.0366 in [18]; -0.548 in [19]. The z-score in test [20] is -0.0498 (inactive). For the same compound, the composite z-score in test [2] is -0.0954.
For the compound `CC(C)C[C@H]1NC(=O)C([C@@H](C)OCc2ccccc2)NC(=O)[C@@]23C(=O)N[C@@H](Cc4ccccc4)C2[C@H](C)[C@@]2(C)O[C@H]2C3/C=C/C/C=C\CNC1=O` (stereo not given in full), the z-score in test [1] was -0.629 (inactive); in [3] it was 1.44 (inactive); in test [4] it was -0.387 (inactive); in [5] it was -0.0195 (inactive); in test [6], 0.0591 (inactive); in [7], 0.298. Also, the z-score in test [8] was 0.569 (inactive); in test [9] it was 0.742 (inactive); in test [10] it was -2.51; in test [11] it was -0.469; in [12], 1.9; in [13], -0.3. Also, the z-score in [14] is -0.936; in test [15], -1.53; in test [16], 0.169; in [17] it was 0.679 (inactive); in test [18], -0.872; in [19], 0.277. Further, the z-score in [20] was 0.154 (inactive). The same compound came in with a composite z-score in [2] of 0.0361.
